DUX4 inh = inhibitors of DUX4-driven ZSCAN4 reporter expression, primary screen, 293T cells, Gaussia and Italica luciferase; 293T-iDUX4 ZSCAN4-Gaussia luciferase reporter, 24 h; stronger effect = lower value; activity change, negative = inhibition, % (test concentration not listed); 0.8% of 37,000 active; AID 1224904, 2016;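 active means mean inhibition of at least 10% in the main channel, exceeding the control channel by a set limit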
Hits are given with their value; i = inactive; ! = not confirmed by another sample. The entries come from a sample that favours hits as a whole.

SMILES	DUX4 inh
C[C@H]1CN([C@@H](C)CO)C(=O)c2c(c3ccccc3n2C)-c2ccccc2CO[C@@H]1CN(C)Cc1cccc(C(=O)O)c1	i
CC(C)(O)C#Cc1ccc([C@@H]2[C@H]3CN(Cc4ccccc4F)CCCCN3[C@H]2CO)cc1	i
CS(=O)(=O)N1CC2(C1)[C@@H](c1ccccc1)[C@@H](CO)N2CCC(F)(F)F	i
C[C@@H]1CN([C@@H](C)CO)C(=O)c2c(c3ccccc3n2C)-c2ccccc2CO[C@H]1CN(C)Cc1cccc(O)c1	i
O=C(Cc1ccccc1)N1CC[C@H]2[C@H](CO)Nc3ccc(C#Cc4cccc(F)c4)cc3[C@H]21	i
OC[C@@H]1[C@H](c2ccc(-c3cccc(F)c3)cc2)[C@H]2CN(CCC(F)(F)F)CCCCN12	-46.7
C[C@@H]1CN([C@H](C)CO)C(=O)c2c(c3ccccc3n2C)-c2ccccc2CO[C@H]1CN(C)Cc1cccc(F)c1	-34.6
C[C@@H](NC(=O)C[C@H]1C=C[C@H](NC(=O)CN2CCOCC2)[C@H](CO)O1)c1ccccc1	i
O=C(NCCN1CCCCC1)[C@H]1[C@H](CO)[C@H]2Cn3c(cccc3=O)[C@H]2N1Cc1ccccn1	i
COc1ccc(C#Cc2ccc([C@@H]3[C@H]4CN(Cc5ccncc5)CCCCN4[C@H]3CO)cc2)cc1	-36
OC[C@@H]1[C@@H](c2ccc(C#CC3(O)CCCC3)cc2)[C@H]2CN(Cc3ccncc3)CCCCN12	i
CC(C)[C@@H]1C(=O)N[C@H](c2cccc(Cl)c2)CC=CC[C@@H](C)Oc2ccccc2C(=O)N1C (mixture of isomers)	i
COc1cc(CN2C[C@@H]3N[C@H](C2)C3c2ccc(-c3cncnc3)cc2)cc(OC)c1 (stereo partly drawn)	i
COc1ccc2c3c(n(C)c2c1)[C@H](CO)N(CC1CC1)CC31CN(C(=O)Nc2ccc(F)cc2F)C1	i
Cc1noc(C)c1NC(=O)Nc1cccc2c1O[C@@H](CN(C)Cc1ccc(C(=O)Nc3ccccc3N)cc1)[C@@H](C)CN([C@H](C)CO)C2=O	i
COc1ccc(C#Cc2ccc3c(c2)[C@@H]2[C@@H](CCN2C(=O)c2cccc(F)c2)[C@@H](CO)N3)cc1	i
COc1ccccc1C#Cc1ccc2c(c1)[C@@H]1[C@@H](CCN1C(=O)c1ccc(F)cc1)[C@H](CO)N2	i
Cc1cccc(S(=O)(=O)N[C@H]2CC[C@@H](CCn3cc(-c4ccccn4)nn3)O[C@H]2CO)c1	i
O=C(C1CCOCC1)N1CC2(C1)[C@H](c1ccccc1)[C@@H](CO)N2Cc1ccc(Cl)cc1	i
COc1ccc(C#Cc2ccc([C@@H]3[C@H](CO)N4CCCCN(C)C[C@@H]34)cc2)cc1	-24.5
CN(C)C(=O)c1ccc(-c2ccc(C3[C@@H]4CN(C(=O)Nc5ccc(Cl)cc5)C[C@H]3N4)cc2)cc1 (stereo partly drawn)	i
C[C@H]1CN([C@@H](C)CO)S(=O)(=O)c2ccc(-c3ccncc3)cc2O[C@@H]1CN(C)C(=O)c1ccc2c(c1)OCO2	i
O=C(C1CC1)N1CCCCN2[C@H](CO)[C@H](c3ccc(-c4cccc(F)c4)cc3)[C@@H]2C1	-22
CC(C)CC#Cc1ccc([C@H]2[C@@H](CO)N3C(=O)CN(C(=O)Cc4ccccc4)C[C@H]23)cc1	i
O=C(c1ccncc1)N1C[C@@H]2[C@H](c3ccccc31)[C@H](CO)N2C(=O)c1ccccn1	i
SMILES	DUX4 inh
CC(=O)N1CC(=O)N2[C@H](CO)[C@@H](c3ccc(C#Cc4cccnc4)cc3)[C@H]2C1	i
CCCC(=O)N1CC2(CCN(C(=O)NC(C)C)CC2)c2c([nH]c3cc(OC)ccc23)[C@H]1CO	i
O=S(=O)(c1ccccc1F)N1[C@@H]2CNC[C@H]1C2c1ccc(-c2ccncc2)cc1 (stereo partly drawn)	i
CS(=O)(=O)N1CC2(C1)[C@@H](c1ccccc1)[C@@H](CO)N2C(=O)C1CCC1	i
COc1ccc(C#Cc2ccc3c(c2)[C@H]2[C@H](CCN2C(=O)c2cccc(F)c2)[C@@H](CO)N3)cc1	i
COc1ccc(S(=O)(=O)Nc2ccc3c(c2)[C@@H]2C[C@H](CC(=O)NCC4CC4)O[C@H](CO)[C@@H]2O3)cc1	i
CN1CCCCN2[C@H](C1)[C@@H](c1ccc(C#Cc3ccccc3F)cc1)[C@@H]2CO	i
COc1ccc(-c2ccc3n(c2=O)C[C@@H]2[C@@H](CO)[C@H](C(=O)N(C)C)[C@H]3N2Cc2ccncc2)cc1	i
OC[C@@H]1[C@H](c2ccc(C#Cc3ccccc3F)cc2)[C@@H]2CN(Cc3cncnc3)CCCCN12	i
Cc1cccc(S(=O)(=O)N2C[C@@H]3N[C@H](C2)C3c2ccc(-c3ccccc3C)cc2)c1 (stereo partly drawn)	-72.6!
CCCNC(=O)N1C[C@@H](O)COC[C@H]2O[C@H](CC(=O)N[C@H]3CCN(Cc4ccccc4)C3)CC[C@@H]21	i
O=S(=O)(c1ccccc1F)N1CCCCN2[C@H](C1)[C@@H](c1ccc(-c3cncnc3)cc1)[C@@H]2CO	i
O=C(C[C@H]1CC[C@H]2[C@@H](COC[C@@H](O)CN2C(=O)c2ccccc2F)O1)N1CCOCC1	i
O=C(CN1CCOCC1)N1CC(=O)N2[C@H](CO)[C@@H](c3ccc(/C=C/c4ccccc4)cc3)[C@@H]2C1	i
O=C(Nc1cccc(Cl)c1)N1C[C@H]2[C@@H](c3ccccc31)[C@@H](CO)N2C(=O)C1CCCC1	i
COc1ccccc1CN1[C@@H](CO)[C@H](c2ccccc2)C12CN(C(C)=O)C2	i
C[C@H](CO)N1C[C@H](C)[C@H](CN(C)Cc2cccc(O)c2)OCc2ccccc2-c2c(n(C)c3ccccc23)C1=O	-29.0
COc1cccc(CN2[C@H](CO)[C@@H](c3ccccc3)C23CN(C(=O)C2CC2)C3)c1	i
CN1CCN(C(=O)C[C@H]2C[C@@H]3c4cc(NC(=O)c5ccc6c(c5)OCO6)ccc4O[C@@H]3[C@H](CO)O2)CC1	i
COc1cccc(CN2[C@@H](CO)[C@@H](c3ccccc3)C23CN(C(=O)C2CCC2)C3)c1	i
O=C(CN1CCOCC1)NCC[C@@H]1CC[C@@H](NC(=O)c2ccc3c(c2)OCO3)[C@H](CO)O1	i
CCC(=O)N1CC2(C1)[C@H](c1ccc(-c3ccccc3C)cc1)[C@H](CO)N2C(C)=O	i
COc1ccc(-c2ccc3c(c2)[C@H]2[C@H](CCN2Cc2ccncc2)[C@@H](CO)N3)cc1	i
COCCN(C[C@H]1N[C@H](CO)[C@@H]1c1ccccc1)C(=O)NC1CCCC1	i
C[C@H](CO)N1C[C@H](C)[C@@H](CN(C)S(=O)(=O)c2ccc(Cl)cc2)OCCCC[C@H](C)Oc2ccc(NS(=O)(=O)c3cn(C)cn3)cc2C1=O	i
SMILES	DUX4 inh
COc1cccc(CNC(=O)C[C@H]2C=C[C@H](NC(=O)C3CCOCC3)[C@@H](CO)O2)c1	i
COc1cccc(-c2ccc(C3[C@@H]4CN(S(=O)(=O)Cc5ccccc5)C[C@H]3N4)cc2)c1 (stereo partly drawn)	-21.8
OC[C@H]1[C@H](c2ccccc2)C2(CN(Cc3ccccc3F)C2)N1Cc1ccccc1F	-35
CCC(=O)N1CCC2(CC1)CN(Cc1ccc3c(c1)OCO3)[C@@H](CO)c1c2c2ccc(OC)cc2n1C	i
N#Cc1cccc(-c2ccc(C3[C@@H]4CN(S(=O)(=O)c5ccccc5F)C[C@H]3N4)cc2)c1 (stereo partly drawn)	-54!
O=C(c1ccc(F)cc1)N1CC[C@@H]2[C@H](CO)Nc3ccc(C#Cc4ccc(F)cc4)cc3[C@@H]21	-19.7
COc1ccc(C#Cc2ccc([C@@H]3[C@@H](CO)N4CCCCN(Cc5ccncc5)C[C@@H]34)cc2)cc1	-45.3
Cc1ccccc1-c1ccc(C2[C@H]3CNC[C@@H]2N3S(=O)(=O)c2ccc(F)cc2)cc1 (stereo partly drawn)	i

Source: PubChem
